# From PubChem BioAssay
# Values joined by “and” are separate entries in the source; they are usually repeats but may differ in a detail not shown here. Equal values may be shown once. Active and inactive are the calls of the source. Cut-off read from the data, not from the text of the source, unless noted: active = inhibition above about 80%; inactive = the rest.
# Columns and labels:
# [1] = LFS_MB_P medulloblastoma growth inhibition, cell-based, chromothripsis tumors, cisplatin or BGB combos (AID 1671449); settings: LFS_MB_P medulloblastoma cells;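 note: cells exposed for 96 hours; 0% = vehicle DMSO and 100% = killing by high DMSO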
# [2] = HDN33 neuroblastoma growth inhibition, cell-based, chromothripsis tumors, cisplatin or BGB combos (AID 1671450); settings: HDN33 neuroblastoma cells, stronger effect = higher value;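 note: cells exposed to compound for four days; 0% = vehicle DMSO and 100% = cell killing by high DMSO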
# [3] = ICB984 medulloblastoma cell growth inhibition, synergistic combos for chromothripsis tumors, cisplatin or BGB combos (AID 1671451; call rule not given here;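 note: cells exposed for 96 hours before readout; 0% = vehicle DMSO and 100% = killing by high DMSO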); settings: ICB984 medulloblastoma cells, drug combinations, stronger effect = higher value
# [4] = LFS_MB_1R medulloblastoma cell growth inhibition, synergistic combos for chromothripsis tumors, cisplatin or BGB combos (AID 1671452); settings: LFS_MB_1R medulloblastoma cells, stronger effect = higher value;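 note: cells exposed for 96 hours before readout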
# [5] = HTB85 osteosarcoma cell growth inhibition, synergistic combos for chromothripsis tumors, BGB or cisplatin IC20 combos (AID 1671453); settings: HTB85 osteosarcoma cells, drug combinations, stronger effect = higher value;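 note: cells exposed for 96 hours before readout; 0% = vehicle DMSO and 100% = high DMSO killing control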
# [6] = CRL2098 osteosarcoma cell growth inhibition, synergistic combos for chromothripsis tumors, BGB or cisplatin IC20 combos (AID 1671454); settings: CRL2098 osteosarcoma cells, drug combinations, stronger effect = higher value;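 note: cells exposed for 96 h before readout; 0% = vehicle DMSO and 100% = killing by high DMSO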
# [7] = HD-MB03 medulloblastoma cell growth inhibition, synergistic combos for chromothripsis tumors, BGB or cisplatin IC20 combos (AID 1671455; in the data active = inhibition above about 83%;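 note: 0% = vehicle DMSO and 100% = high DMSO as cytotoxic control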); settings: HD-MB03 medulloblastoma cells, stronger effect = higher value
# [8] = UWB1.289 ovarian carcinoma cell growth inhibition, synergistic combos for chromothripsis tumors, BGB or cisplatin combos (AID 1671456); settings: UWB1.289 ovarian carcinoma cells, stronger effect = higher value;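 note: cells exposed to compound for four days; 0% = vehicle DMSO and 100% = killing by high DMSO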
# [9] = LFS_MB_2R medulloblastoma cell growth inhibition, synergistic combos for chromothripsis tumors, cisplatin combos (AID 1671457); settings: LFS_MB_2R medulloblastoma cells, stronger effect = higher value;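 note: cells exposed to compound for four days before readout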
# [10] = MDA-MB-436 breast carcinoma cell growth inhibition, synergistic combos for chromothripsis tumors, BGB or cisplatin combos (AID 1671458; call rule not given here;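 note: cells exposed for 96 hours; 0% = vehicle DMSO and 100% = killing by high DMSO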); settings: MDA-MB-436 breast carcinoma growth inhibition, drug combinations, stronger effect = higher value
# [11] = UWB1.289_BRCA1 ovarian cancer growth, cell-based, BGB or cisplatin combinations (AID 1671459); settings: UWB1.289 BRCA1 ovarian carcinoma, drug combinations, stronger effect = higher value
# [12] = human astrocyte viability loss, single and combined drugs, cytotoxicity control for chromothriptic childhood tumor combination screen, cell-based, BGB or cisplatin IC20 combos (AID 1671460); settings: Human astrocytes, drug combinations, stronger effect = higher value;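 note: cells exposed to compounds for 96 hours before viability readout; 0% = vehicle and 100% = killing control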
# [13] = growth inhibition of BT084 medulloblastoma cells, cell-based, ICGC_MB145, cisplatin and BGB IC40 combos (AID 1671461); settings: drug combinations, stronger effect = higher value;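 note: cells exposed to drugs for 96 hours; 0% = vehicle DMSO and 100% = high DMSO full killing control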
# [14] = growth inhibition of RCMB18 medulloblastoma cells, cell-based, cisplatin and BGB IC40 combos (AID 1671462); settings: stronger effect = higher value;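 note: cells exposed to compound for four days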
# [15] = growth inhibition of CRL1545 osteosarcoma cells, cell-based, cisplatin and BGB IC20 combos (AID 1671464); settings: stronger effect = higher value;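 note: cells exposed to compound for 96 hours before readout; 0% = vehicle DMSO and 100% = high DMSO killing control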
# [16] = at 0.5 µM, stronger effect = higher value
# [17] = measured here: combination with BGB IC20, at 0.005 µM
# [18] = measured here: combination with BGB IC40, at 0.005 µM
# [19] = measured here: combination with BGB IC40, at 0.05 µM
# [20] = measured here: combination with cisplatin, at 0.5 µM, stronger effect = higher value
# [21] = measured here: combination with cisplatin, at 5 µM, stronger effect = higher value
# [22] = measured here: with BGB IC20 combination, at 0.5 µM
# [23] = measured here: with cisplatin IC20 combination, at 0.5 µM
# [24] = measured here: 5 uM single agent, at 5 µM
# [25] = measured here: combination with cisplatin, at 0.5 µM
# [26] = measured here: combination with cisplatin, at 5 µM
# [27] = measured here: with BGB IC20, at 0.5 µM
# [28] = measured here: with BGB IC20, at 5 µM
# [29] = measured here: with cisplatin IC20, at 0.5 µM
# [30] = measured here: with cisplatin IC20, at 5 µM
# [31] = measured here: combination with BGB at IC20, at 0.5 µM
# [32] = measured here: combination with cisplatin at IC20, at 0.5 µM
# [33] = measured here: combo with BGB at IC20, at 0.5 µM
# [34] = measured here: combo with cisplatin at IC20, at 0.5 µM
# [35] = measured here: inhibition with BGB combination, at 0.05 µM
# [36] = measured here: inhibition with cisplatin combination, at 0.05 µM
# [37] = measured here: BGB combination, at 0.5 µM
# [38] = measured here: BGB combination, at 5 µM
# [39] = measured here: cisplatin combination, at 0.5 µM
# [40] = measured here: cisplatin combination, at 5 µM
# [41] = BGB combination, concentration series, at 5 µM
# [42] = cisplatin combination, concentration series, at 5 µM
# [43] = measured here: combo with BGB IC20, at 0.5 µM
# [44] = measured here: combo with cisplatin IC20, at 0.5 µM
# [45] = cisplatin combination, at 0.5 µM
# [46] = measured here: BGB IC40 combination 0.05 uM, at 0.05 µM
# [47] = measured here: BGB IC40 combination, at 0.05 µM
smiles,measurement,setting,value
Cc1c(Br)cc(NCC(=O)N/N=C/c2cc([N+](=O)[O-])ccc2O)cc1Br,inhibition,[1]; [16],4.38% (inactive)
same,inhibition,[1]; [17],-17.6%
same,inhibition,[1]; [18],-32.2%
same,inhibition,[1]; [19],-25.9%
same,inhibition,[1]; [20],-13.3%
same,inhibition,[1]; [21],49.2%
same,inhibition,"[2]; BGB combo, at 5 µM",40.5%
same,inhibition,[2]; at 0.5 µM,-0.34% (inactive)
same,inhibition,"[2]; cisplatin combo, at 5 µM",36.1%
same,inhibition,[2]; [22],-9.6%
same,inhibition,[2]; [23],14.3%
same,inhibition,"[2]; single agent, at 5 µM",47.8%
same,inhibition,"[3]; BGB IC20 combo, at 0.005 µM",-14%
same,inhibition,"[3]; BGB IC40 combo, at 0.005 µM",-19.6%
same,inhibition,"[3]; BGB IC40 combo, at 0.05 µM",-0.825%
same,inhibition,[3]; at 0.5 µM,-30.2% (inactive)
same,inhibition,"[3]; cisplatin combo, at 0.05 µM",-3.64%
same,inhibition,"[3]; cisplatin combo, at 0.5 µM",-27.9%
same,inhibition,"[3]; cisplatin combo, at 5 µM",-29.5%
same,inhibition,[3]; [24],-33%
same,inhibition,[4]; at 0.5 µM,-22.2% (inactive)
same,inhibition,[4]; [19],-11.7%
same,inhibition,[4]; [25],-16.8%
same,inhibition,[4]; [26],13.4%
same,inhibition,[5]; at 0.5 µM,-6.09% (inactive)
same,inhibition,[5]; [27],-1.02%
same,inhibition,[5]; [28],19.1%
same,inhibition,[5]; [29],-24.4%
same,inhibition,[5]; [30],5.29%
same,inhibition,"[5]; single agent, at 5 µM",37.4%
same,inhibition,[6]; at 0.5 µM,-42.4% (inactive)
same,inhibition,[6]; [31],-43.9%
same,inhibition,[6]; [32],-25%
same,inhibition,[7]; at 0.5 µM,-7.25% (inactive)
same,inhibition,[7]; [33],1.43%
same,inhibition,[7]; [34],-13.4%
same,inhibition,[8]; at 0.5 µM,5% (inactive)
same,inhibition,[8]; [35],-18.4%
same,inhibition,[8]; [36],-10.8%
same,inhibition,[9]; at 0.5 µM,-13% (inactive)
same,inhibition,[9]; [25],-18.6%
same,inhibition,[9]; [26],-37.8%
same,inhibition,[10]; at 0.5 µM,-18.5% (inactive)
same,inhibition,[10]; [37],-10.2%
same,inhibition,[10]; [38],25.8%
same,inhibition,[10]; [39],-39%
same,inhibition,[10]; [40],38.4%
same,inhibition,[11]; [41],59.1%
same,inhibition,[11]; at 0.5 µM,2.01% (inactive)
same,inhibition,[11]; [42],60.8%
same,inhibition,[12]; at 0.5 µM,9.92% (inactive)
same,inhibition,[12]; [43],11.5%
same,inhibition,[12]; [44],17.7%
same,inhibition,[13]; at 0.5 µM,-9.67% (inactive)
same,inhibition,[13]; [45],-1.86%
same,inhibition,"[13]; cisplatin combination, at 5 µM",27.3%
same,inhibition,[13]; [46],-3.3%
same,inhibition,"[13]; single agent, at 5 µM",6.62%
same,inhibition,[14]; at 0.5 µM,-19% (inactive)
same,inhibition,"[14]; cisplatin combo, at 5 µM",25.8%
same,inhibition,[14]; [47],-28.4%
same,inhibition,[14]; [25],22%
same,inhibition,"[14]; single agent, at 5 µM",8.19%
same,inhibition,[15]; at 0.5 µM,-4.87% (inactive)
same,inhibition,[15]; [22],-10.5%
same,inhibition,[15]; [23],-4.39%
same,inhibition,"[15]; single agent, at 0.05 µM",-22.9%
same,inhibition,"[15]; single agent, at 5 µM",44.6%
Nc1cc(F)ccc1NC(=O)/C=C/c1cnn(C/C=C/c2ccccc2)c1,inhibition,[1]; [16],19.7% (inactive) and -29.8% (inactive)
same,inhibition,[1]; [17],-27.4% and -4.91%
same,inhibition,[1]; [18],89.6% and -23%
same,inhibition,[1]; [19],10.4% and 0.325%
same,inhibition,[1]; [20],-17.2% and -44.8%
same,inhibition,[1]; [21],-14.4% and -23.8%
same,inhibition,"[2]; BGB combo, at 5 µM",-55.4% and -3.94%
same,inhibition,[2]; at 0.5 µM,-46.1% (inactive) and -1.14% (inactive)
same,inhibition,"[2]; cisplatin combo, at 5 µM",-62.1% and 12.2%
same,inhibition,[2]; [22],-50.1% and 0.078%
same,inhibition,[2]; [23],-34.6% and -2.05%
same,inhibition,"[2]; single agent, at 5 µM",-50.8% and -2.21%
same,inhibition,"[3]; BGB IC20 combo, at 0.005 µM",-16.5% and -7.2%
same,inhibition,"[3]; BGB IC40 combo, at 0.005 µM",-16% and 5.39%
same,inhibition,"[3]; BGB IC40 combo, at 0.05 µM",-9.88% and 2.13%
same,inhibition,[3]; at 0.5 µM,-33.8% (inactive) and -9.71% (inactive)
same,inhibition,"[3]; cisplatin combo, at 0.05 µM",-15.5% and -1.74%
same,inhibition,"[3]; cisplatin combo, at 0.5 µM",-45.9% and -17.3%
same,inhibition,"[3]; cisplatin combo, at 5 µM",-20.4% and -41.2%
same,inhibition,[3]; [24],-25.9% and -12.4%
same,inhibition,[4]; at 0.5 µM,-30.2% (inactive) and -13.5% (inactive)
same,inhibition,[4]; [19],-20% and -25.7%
same,inhibition,[4]; [25],-51.6% and -12%
same,inhibition,[4]; [26],-19.1% and 0.402%
same,inhibition,[5]; at 0.5 µM,-30% (inactive) and 0.99% (inactive)
same,inhibition,[5]; [27],-21.5% and 1.42%
same,inhibition,[5]; [28],-17.1% and -19.7%
same,inhibition,[5]; [29],-35.4% and -2.87%
same,inhibition,[5]; [30],19.9% and 1.46%
same,inhibition,"[5]; single agent, at 5 µM",-33.7% and -0.677%
same,inhibition,[6]; at 0.5 µM,-90.2% (inactive) and -24% (inactive)
same,inhibition,[6]; [31],-110% and -20.4%
same,inhibition,[6]; [32],-83.6% and -21.7%
same,inhibition,[7]; at 0.5 µM,-17.4% (inactive) and -5.34% (inactive)
same,inhibition,[7]; [33],-11.2% and -7.19%
same,inhibition,[7]; [34],-20.1% and 0.566%
same,inhibition,[8]; at 0.5 µM,-10.9% (inactive) and -4.29% (inactive)
same,inhibition,[8]; [35],-7.43% and -5.9%
same,inhibition,[8]; [36],-31.6% and -3.68%
same,inhibition,[9]; at 0.5 µM,-20.7% (inactive) and -11.8% (inactive)
same,inhibition,[9]; [25],-25.8% and -7.04%
same,inhibition,[9]; [26],-6.14% and -2.99%
same,inhibition,[10]; at 0.5 µM,-30.9% (inactive) and -9.97% (inactive)
same,inhibition,[10]; [37],-13.1%
same,inhibition,[10]; [38],-3.22% and -1.12%
same,inhibition,[10]; [39],-59.9% and -6.82%
same,inhibition,[10]; [40],8% and 15.6%
same,inhibition,[11]; [41],-29.7% and 12%
same,inhibition,[11]; at 0.5 µM,-22.5% (inactive) and -3.56% (inactive)
same,inhibition,[11]; [42],-4.42% and 12.4%
same,inhibition,[12]; at 0.5 µM,2.29% (inactive) and 8.32% (inactive)
same,inhibition,[12]; [43],16.9% and 12.5%
same,inhibition,[12]; [44],-7.65% and 10.5%
same,inhibition,[13]; at 0.5 µM,-9.17% (inactive) and 0.933% (inactive)
same,inhibition,[13]; [45],-6.82% and -1.46%
same,inhibition,"[13]; cisplatin combination, at 5 µM",-105% and 25.2%
same,inhibition,[13]; [46],-19.8% and -24.1%
same,inhibition,"[13]; single agent, at 5 µM",-7.33% and 11.8%
same,inhibition,[14]; at 0.5 µM,2.62% (inactive) and -10.6% (inactive)
same,inhibition,"[14]; cisplatin combo, at 5 µM",-19.2% and 26.8%
same,inhibition,[14]; [47],-14.2% and 7.18%
same,inhibition,[14]; [25],9.23% and 6.5%
same,inhibition,"[14]; single agent, at 5 µM",5.68% and -6.78%
same,inhibition,[15]; at 0.5 µM,-28.2% (inactive) and -6.93% (inactive)
same,inhibition,[15]; [22],-50.8% and -4.55%
same,inhibition,[15]; [23],-18.7% and -8.13%
same,inhibition,"[15]; single agent, at 0.05 µM",-48.6% and -13.2%
same,inhibition,"[15]; single agent, at 5 µM",23.9% and 22.7%
